Results from ChEMBL document CHEMBL1157539, “Thousands of chemical starting points for antimalarial lead identification” (Nature, 2010).

What was measured:
Assay type in all cases: functional
Plasmodium falciparum [1] = test: GSK_TCMDC: Inhibition of Plasmodium falciparum 3D7 in whole red blood cells, using parasite LDH activity as an index of growth. Test compounds present at 2uM
Plasmodium falciparum [2] = test: GSK_TCMDC: Inhibition of Plasmodium falciparum Dd2 in whole red blood cells, using parasite LDH activity as an index of growth. Test compounds present at 2uM
HepG2 = test: GSK_TCMDC: Percent inhibition of human HepG2 cell line. Test compounds present at 10uM.

| SMILES | Inhibition (Plasmodium falciparum [1]) [%] | Inhibition (Plasmodium falciparum [2]) [%] | Inhibition (HepG2) [%] |
| --- | --- | --- | --- |
| O=C(NC1CCN(Cc2ccccc2)CC1)c1ccc(-c2nc3cc(Cl)c(Cl)cc3[nH]2)c(F)c1 | 100 | 83 | 4 |
| C=C[C@H]1CN2CC[C@H]1C[C@H]2[C@H](O)c1ccnc2ccc(OC)cc12.O.O=S(=O)(O)O | 97 | 22 | 0 |
| Cc1cccc2c(C(=O)NC3CCN(Cc4ccccc4)CC3)cc(-c3cccnc3)nc12 | 81 | 10 | 12 |
| CN1CCC(NCc2cccc(-c3ccc(S(=O)(=O)NCCN4CCCC4)s3)c2)CC1.O=C(O)C(F)(F)F | 91 | 1 | 10 |
| Cc1cccc2nc(-c3cccc(-c4ccc(NC(=O)Nc5ccsc5)cc4)c3)[nH]c12 | 100 | 99 | 27 |
| CCc1nc2c(N)nc(N)nc2nc1-c1ccc(OC)cc1 | 86 | 0 | 44 |
| CS(=O)(=O)O.c1ccc2c(CNCCCCCCNCc3c(OCC4CC4)ccc4ccccc34)c(OCC3CC3)ccc2c1 | 93 | 97 | 100 |
| O=C(O)C(F)(F)F.OC1(c2ccccc2)CCN(Cc2cccc(-c3c[nH]c4nc(NC5CCCC5)ncc34)c2)C1 (stereo not drawn) | 92 | 31 | 42 |
| Cc1cc(C2CCN(CCCCNC(=O)c3ccc(NC(=O)c4ccc(Cl)cc4)cc3)CC2)c(C)cc1OCc1ccncc1.Cl | 100 | 92 | 33 |
| Cc1nn(CC(C)C)c2sc(C(=O)Nc3nc(-c4ccccn4)cs3)cc12 | 96 | 67 | 29 |
| O=C(Nc1cccc(-c2cccc(-c3nc4ccccc4[nH]3)c2)c1)c1ccoc1 | 85 | 36 | 19 |
| N#Cc1cccc(-c2nc(NCc3cccc(C(F)(F)F)c3)nn2-c2cccc(C(F)(F)F)c2)c1 | 94 | 88 | 12 |
| Cc1cc(C(F)(F)F)cc(-n2ncc(-c3ccc(C(=O)NCc4ccccc4N)cc3)c2N)n1.O=C(O)C(F)(F)F | 99 | 89 | 10 |
| Fc1ccc2c(NN=Cc3ccccc3)ccnc2c1 | 100 | 99 | 1 |
| CC(C)CNCc1ccc(-c2ccc(CN(CCCN3CCN(C)CC3)C(=O)/C=C/c3ccccc3)cc2)cc1.O=C(O)C(F)(F)F | 99 | 93 | 57 |
| Cc1cccc2nc(-c3ccc(-c4ccc(NC(=O)Nc5ccc(Cl)c(Cl)c5)cc4)s3)[nH]c12 | 100 | 100 | 100 |
| CCCCNCc1ccc(OCc2cccc(COc3ccc(CNCCCC)cc3)c2)cc1.Cl | 100 | 35 | 98 |
| COc1ccc2c(c1)CC1CN(CCCCNC(=O)c3ccc(NC(=O)c4cc(Cl)cc(Cl)c4)cc3)CCN1C2 (stereo not drawn) | 100 | 57 | 7 |
| Cc1ccc2nc(C)n(C3CCN(C(=O)Cc4ccc(F)c(F)c4)CC3)c2c1 | 100 | 100 | 4 |
| Cc1cc(N/N=C/c2cccc([N+](=O)[O-])c2)c2ccccc2n1 | 100 | 98 | 0 |
| Cc1ccccc1C1CCN(C2CCC(NC(=O)/C=C/c3ccc(C(F)(F)F)cc3F)CC2)CC1 (stereo not drawn) | 99 | 58 | 72 |
